Experimental data published in PubChem BioAssay (NCI).
Values joined by “and” are separate entries in the source; they are usually repeats but may differ in a detail not shown here. Equal values may be shown once. The panel holds about 83,000 compounds, 20% with a hit somewhere; the sample as a whole holds those more often.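 Treatment: one concentration, 48 hours, 96-well format. Scoring: percent growth, with anything below 10 considered active.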 Active and inactive are the calls of the source.

tested on: OVCAR-4 ovarian; assay: NCI-60 one-dose screen, 48 h (100 = growth as untreated, 0 = no growth, -100 = all killed); settings: 10 µM unless noted

Structure (SMILES) | growth
O=C(/C=C/Nc1ccc(S(=O)(=O)Nc2ncccn2)cc1)c1ccc(N=Cc2c(O)[nH]c3ccccc23)cc1 | 106% (inactive)
CCCCCN1C(=O)/C(=c2\sc3n(c2=O)C2C(NN=3)N(CC)C(=O)N2CC)c2cccc(C)c21 (configuration not stated) | 52.1% (inactive)
C#C[C@]1(O)CC[C@H]2[C@@H]3CC=C4c5sc(Nc6ncccc6C)nc5CC[C@]4(C)[C@H]3CC[C@@]21C | 34.9% (inactive)
O=C1CSC(c2cn(-c3ccccc3)nc2-c2ccc(Cl)cc2)N1c1ccccc1 (configuration not stated) | 110% (inactive)
CC(=O)Nc1ccccc1-c1nc2ccccc2s1 | 97.4% (inactive)
O=C(/C=C/c1cccc(Br)c1)c1cccc(OCCCCOc2cccc(C(=O)/C=C/c3cccc(Br)c3)c2)c1 | 109% (inactive)
C/C(=C(\c1ccc(O)cc1)c1ccc(OCCN2CCCCCC2)cc1)c1ccc(Cl)cc1 | -59.8% (active)
Clc1ccc(CSc2nnc(-c3ccc(Cl)cc3)n2-c2ccccc2)cc1 | 16% (inactive)
O=C(CCCCCCNC(=O)C(O)(O)C(F)(F)F)Nc1nc2ccccc2s1 | 35.9% (inactive)
CC(C)NC(=O)c1cc(-c2ccc(NC(=O)Nc3ccc(F)c(C(F)(F)F)c3)cc2)nc2cccnc12 | 92.3% (inactive)
COc1ccc(-c2cnc(NC(=O)CCCCCCNC(=O)C(O)(O)C(F)(F)F)s2)cc1 | -9.83% (active)
C/C=C/CC(C)C(O)[C@H](NC(=O)[C@@H]1CCCN1C(=O)[C@](C)(CC)NC(=O)CCCCCCCCC)C(=O)N[C@@](C)(CC)C(=O)N[C@@H](CCC(N)=O)C(=O)N[C@H](CCC(N)=O)C(=O)NC(C)(C)C(=O)NC(C)(C)C(=O)N[C@@H](CCC(N)=O)C(=O)N[C@H](CC(C)C)C(=O)N[C@H](CO)CC(C)C (some centres not stated) | 86.8% (inactive) and 43.1% (inactive)
